25 sequences from the supplement of paper PMC12645437, “Orthogonal IMiD-Degron Pairs Induce Selective Protein Degradation in Cells” (ACS Chemical Biology, 2025) can be followed below.

The target of the assay is T1, CRBN, Q96SW2.
T1 chain: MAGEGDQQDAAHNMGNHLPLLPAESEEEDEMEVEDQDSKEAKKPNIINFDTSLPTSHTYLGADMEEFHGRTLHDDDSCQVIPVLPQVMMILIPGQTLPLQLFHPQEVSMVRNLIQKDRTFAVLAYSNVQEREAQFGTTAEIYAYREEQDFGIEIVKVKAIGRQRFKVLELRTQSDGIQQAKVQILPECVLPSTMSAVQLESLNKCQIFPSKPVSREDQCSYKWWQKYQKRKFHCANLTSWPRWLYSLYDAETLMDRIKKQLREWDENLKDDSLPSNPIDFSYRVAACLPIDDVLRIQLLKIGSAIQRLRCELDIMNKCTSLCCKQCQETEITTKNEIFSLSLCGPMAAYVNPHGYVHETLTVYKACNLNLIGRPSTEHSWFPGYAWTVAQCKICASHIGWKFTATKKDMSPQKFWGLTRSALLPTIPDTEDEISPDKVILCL
The assay can be described thus: log2 fold change of degron read counts, EGFP-low vs EGFP+ sorted cells (limma voom), compound-induced degradation; higher = more compound-induced degradation of the degron-EGFP fusion; degrons are variants of IKZF1/3 zinc finger 2; compound dose not given here. Conditions: Jurkat, 18 h.

Where [1] appears, read: compound: compound 19 (5-tert-butyl-thalidomide).
Setting [2] is: compound: compound 22 (5-morpholino-thalidomide).
[3] abbreviates: compound: compound 33 (diphenyl IMiD analogue).

In all, about 8,300 sequences were measured (“log2 fold change of degron read counts, EGFP-low vs EGFP+ sorted cells (limma voom), compound-induced degradation”: median about -1.1, highest 2% from about 3.2 on). What follows is part of a selection rich in the highest values, with near analogues and random picks from the rest.
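Note: pooled lentiviral library of zinc finger degron-EGFP fusions in mCherry-positive Jurkat cells, FACS-sorted after compound exposure, with degron abundance counted by next-generation sequencing.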

Consider LMCEICGFLCTQKGNLLRHIKL [46L_47M_49E_50I_52G_53F_54L_55C_67L_, Q9UKT9], for which the “log2 fold change of degron read counts” value is -1.21 under setting [1], -1.08 under setting [2], 0.82 under setting [3] and 0.189 (compound: thalidomide).

For LGCEICGFFCTQKGNLLRHIKL [46L_47G_49E_50I_52G_53F_54F_55C_67L_, Q9UKT9], the “log2 fold change of degron read counts” value under setting [1] came to 1.15, the “log2 fold change of degron read counts” value under setting [2] turned out to be 0.461, the “log2 fold change of degron read counts” value under setting [3] was 0.628 and the “log2 fold change of degron read counts” value (compound: thalidomide) came to 0.198.

In the case of FICEQCGAEFTQKGNLLRHIKL [46F_47I_49E_50Q_52G_53A_54E_55F_67L_, Q9UKT9], the “log2 fold change of degron read counts” value under setting [1] was -2.28, the “log2 fold change of degron read counts” value under setting [2] is -1.92, the “log2 fold change of degron read counts” value under setting [3] was -1.09 and the “log2 fold change of degron read counts” value (compound: thalidomide) is -0.382.

In the case of FMCSVCGHPFTQKGNLLRHIKL [46F_47M_49S_50V_52G_53H_54P_55F_67L_, Q9UKT9], the “log2 fold change of degron read counts” value by setting is: under setting [1], -2.27; under setting [2], -1.78; under setting [3], -1.3; (compound: thalidomide) -1.51.

Take LLCNQCGFMCTQKGNLLRHIKL [46L_47L_49N_50Q_52G_53F_54M_55C_67L_, Q9UKT9]: the “log2 fold change of degron read counts” value by setting is: under setting [1], -1.85; under setting [2], -1.98; under setting [3], -1.61; (compound: thalidomide) -1.33.

FYCDQCGAYFTQKGNLLRHIKL [46F_47Y_49D_50Q_52G_53A_54Y_55F_67L_, Q9UKT9]: the “log2 fold change of degron read counts” value by setting is: under setting [1], -0.745; under setting [2], -1.31; under setting [3], -1.38; (compound: thalidomide) -2.23.

Regarding FDCNQCGHQFTQKGNLLRHIKL [46F_47D_49N_50Q_52G_53H_54Q_55F_67L_, Q9UKT9], the “log2 fold change of degron read counts” value by setting is: under setting [1], -2.63; under setting [2], -3.11; under setting [3], -2.64; (compound: thalidomide) -2.65.

For FSCEICGAHFTQKGNLLRHIKL [46F_47S_49E_50I_52G_53A_54H_55F_67L_, Q9UKT9], the “log2 fold change of degron read counts” value was 2.47 under setting [1], 0.831 under setting [2], 0.776 under setting [3] and 0.206 (compound: thalidomide).

FDCEICGAHFTQKGNLLRHIKL [46F_47D_49E_50I_52G_53A_54H_55F_67L_, Q9UKT9]: the “log2 fold change of degron read counts” value is, setting by setting: under setting [1], 3.28; under setting [2], 0.822; under setting [3], -0.326; (compound: thalidomide) 1.02.

Consider FVCEICGAHFTQKGNLLRHIKL [46F_47V_49E_50I_52G_53A_54H_55F_67L_, Q9UKT9], for which the “log2 fold change of degron read counts” value was 0.302 under setting [1], 1.59 under setting [2], 1.49 under setting [3] and 1.95 (compound: thalidomide).

In the case of FVCEICGRHFTQKGNLLRHIKL [46F_47V_49E_50I_52G_53R_54H_55F_67L_, Q9UKT9], the “log2 fold change of degron read counts” value was -2.45 under setting [1], -1.78 under setting [2], -2.13 under setting [3] and -0.209 (compound: thalidomide).

Regarding FTCEICGHLFTQKGNLLRHIKL [46F_47T_49E_50I_52G_53H_54L_55F_67L_, Q9UKT9], the “log2 fold change of degron read counts” value under setting [1] was -2.72, the “log2 fold change of degron read counts” value under setting [2] is -3.75, the “log2 fold change of degron read counts” value under setting [3] is -2.61 and the “log2 fold change of degron read counts” value (compound: thalidomide) was -2.41.

Regarding FYCPICGHCFTQKGNLLRHIKL [46F_47Y_49P_50I_52G_53H_54C_55F_67L_, Q9UKT9], the “log2 fold change of degron read counts” value reads like this: under setting [1], -1.24; under setting [2], -1.33; under setting [3], -0.382; (compound: thalidomide) -1.61.

Consider FQCPVCGANFTQKGNLLRHIKL [46F_47Q_49P_50V_52G_53A_54N_55F_67L_, Q9UKT9], for which the “log2 fold change of degron read counts” value by setting is: under setting [1], 0.19; under setting [2], 2.02; under setting [3], 1.9; (compound: thalidomide) 3.48.

As to FMCPVCGANFTQKGNLLRHIKL [46F_47M_49P_50V_52G_53A_54N_55F_67L_, Q9UKT9], the “log2 fold change of degron read counts” value runs as follows: under setting [1], -0.564; under setting [2], 1.22; under setting [3], 2.92; (compound: thalidomide) 1.69.

With FLCPVCGANFTQKGNLLRHIKL [46F_47L_49P_50V_52G_53A_54N_55F_67L_, Q9UKT9], the “log2 fold change of degron read counts” value reads like this: under setting [1], -0.132; under setting [2], 0.243; under setting [3], 1.67; (compound: thalidomide) 1.54.

With FYCPVCGANFTQKGNLLRHIKL [46F_47Y_49P_50V_52G_53A_54N_55F_67L_, Q9UKT9], the “log2 fold change of degron read counts” value by setting is: under setting [1], 2.82; under setting [2], 3.69; under setting [3], 2.32; (compound: thalidomide) 1.3.

For the sequence FVCPVCGANFTQKGNLLRHIKL [46F_47V_49P_50V_52G_53A_54N_55F_67L_, Q9UKT9], the “log2 fold change of degron read counts” value under setting [1] is -0.407, the “log2 fold change of degron read counts” value under setting [2] came out at 2.43, the “log2 fold change of degron read counts” value under setting [3] is 1.69 and the “log2 fold change of degron read counts” value (compound: thalidomide) amounted to 2.77.

For FWCNICGANFTQKGNLLRHIKL [46F_47W_49N_50I_52G_53A_54N_55F_67L_, Q9UKT9], the “log2 fold change of degron read counts” value by setting is: under setting [1], 2.27; under setting [2], 3.62; under setting [3], 1.88; (compound: thalidomide) 0.44.

FECPVCGANFTQKGNLLRHIKL [46F_47E_49P_50V_52G_53A_54N_55F_67L_, Q9UKT9]: the “log2 fold change of degron read counts” value under setting [1] was -0.535, the “log2 fold change of degron read counts” value under setting [2] was -0.523, the “log2 fold change of degron read counts” value under setting [3] was 2.7 and the “log2 fold change of degron read counts” value (compound: thalidomide) amounted to 3.16.

Consider FSCPVCGANFTQKGNLLRHIKL [46F_47S_49P_50V_52G_53A_54N_55F_67L_, Q9UKT9], for which the “log2 fold change of degron read counts” value by setting is: under setting [1], 1.92; under setting [2], 1.29; under setting [3], 1.78; (compound: thalidomide) 0.865.

As to FECNICGANFTQKGNLLRHIKL [46F_47E_49N_50I_52G_53A_54N_55F_67L_, Q9UKT9], the “log2 fold change of degron read counts” value reads like this: under setting [1], -1.93; under setting [2], -1.27; under setting [3], 1.75; (compound: thalidomide) 2.22.

With FNCPVCGANFTQKGNLLRHIKL [46F_47N_49P_50V_52G_53A_54N_55F_67L_, Q9UKT9], the “log2 fold change of degron read counts” value under setting [1] turned out to be 1.79, the “log2 fold change of degron read counts” value under setting [2] was found to be 0.637, the “log2 fold change of degron read counts” value under setting [3] turned out to be 0.771 and the “log2 fold change of degron read counts” value (compound: thalidomide) was found to be 0.306.

For the sequence FYCNICGANFTQKGNLLRHIKL [46F_47Y_49N_50I_52G_53A_54N_55F_67L_, Q9UKT9], the “log2 fold change of degron read counts” value is, setting by setting: under setting [1], 1.69; under setting [2], 2.89; under setting [3], 1.33; (compound: thalidomide) 0.00754.

Turning to FWCPVCGANFTQKGNLLRHIKL [46F_47W_49P_50V_52G_53A_54N_55F_67L_, Q9UKT9], the “log2 fold change of degron read counts” value is 3.05 under setting [1], 3.85 under setting [2], 2.12 under setting [3] and 1.69 (compound: thalidomide).
